Screens as filed in PubChem BioAssay.
MITF primary: blocks human microphthalmia-associated transcription factor | O75030 | AlphaScreen MITF homodimerization, bead proximity signal | inhibition, % at 2.6 µM | 650,000 tested, 0.91% active; in the data active = inhibition above about 50%;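 note: 0% = vehicle wells with protein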
TEAD-YAP inh: TEAD-YAP interaction inhibition; HEK-TIYL cells, TEAD-Gal4/YAP UAS-luciferase luminescence; inhibition, % at 9.12 µM; 640,000 tested, 1.4% active; AID 1259422; in the data active = inhibition above about 32%;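 note: 0% = median of test compound wells and 100% = reference inhibitor wells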
GPR151 ag: human GPR151 activation; Q8TDV0; PathHunter beta-arrestin GPR151 cells, luminescence; activation, % at 11.2 µM; 650,000 tested, 1% active; AID 1508602; in the data active = activation above about 4.9%;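 note: 0% = median of compound wells and 100% = cells with positive control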
FBW7 activator: human FBW7 E3 ligase activation, primary screen | normalized activity (activation), % at 26.1 µM | Q969H0 | AlphaScreen FBW7–phospho-cyclin E peptide binding, activator screen | 650,000 tested, 0.13% active; in the data active = normalized activity above about 1.9%;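 note: purified mutant Fbw7 with reduced substrate affinity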
Target sequence (Q969H0 whole entry, looked up): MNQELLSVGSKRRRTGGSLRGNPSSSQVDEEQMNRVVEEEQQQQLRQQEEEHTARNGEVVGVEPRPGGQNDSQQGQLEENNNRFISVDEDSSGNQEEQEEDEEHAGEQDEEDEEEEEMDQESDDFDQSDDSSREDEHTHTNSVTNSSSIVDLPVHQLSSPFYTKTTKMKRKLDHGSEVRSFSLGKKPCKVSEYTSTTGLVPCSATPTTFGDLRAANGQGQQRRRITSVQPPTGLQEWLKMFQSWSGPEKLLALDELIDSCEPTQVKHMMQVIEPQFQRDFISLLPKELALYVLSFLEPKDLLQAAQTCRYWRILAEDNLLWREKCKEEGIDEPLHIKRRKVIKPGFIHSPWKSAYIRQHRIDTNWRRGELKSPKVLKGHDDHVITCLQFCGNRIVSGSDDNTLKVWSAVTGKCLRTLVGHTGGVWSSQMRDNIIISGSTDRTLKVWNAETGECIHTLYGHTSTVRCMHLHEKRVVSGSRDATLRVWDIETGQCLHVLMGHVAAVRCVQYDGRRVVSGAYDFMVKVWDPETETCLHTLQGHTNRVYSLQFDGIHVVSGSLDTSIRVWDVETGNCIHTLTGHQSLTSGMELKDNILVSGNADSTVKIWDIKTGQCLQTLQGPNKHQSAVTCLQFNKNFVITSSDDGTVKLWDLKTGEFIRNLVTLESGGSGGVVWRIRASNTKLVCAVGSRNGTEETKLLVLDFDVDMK
MITF confirm: confirmation of human MITF inhibitors | shares compounds with MITF primary | AlphaScreen MITF homodimerization, biotin/His-MITF beads | inhibition, % at 2.6 µM | 4,700 tested, 16% active | AID 1259372;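 active = inhibition above a cutoff derived from the DMSO control wells, cut at about 28% in these data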;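 note: 0% = MITF dimer wells with DMSO only; inhibitors lower the bead chemiluminescence by keeping MITF from dimerizing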
AlphaScreen DR: counter-screen: compounds optically interfering with AlphaScreen | AlphaScreen optical interference counterscreen, cell-free | 480 tested, 6% active | shares compounds with MITF primary | IC50, µM; call rule not given here
AlphaScreen intf2: optically interferes with AlphaScreen signal; inhibition, % at 2.6 µM; AID 1259376; shares compounds with MITF primary; LysRS AlphaScreen counterscreen, signal interference, triplicate; 4,700 tested, 7.6% active;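 active = inhibition above a cutoff derived from the DMSO control wells, cut at about 30% in these data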
* = called active by the depositor; . = no result given. Compounds with a hit are over-represented: about 3.5% of the library has one in this group of screens.

SMILES | MITF primary | TEAD-YAP inh | GPR151 ag | FBW7 activator | MITF confirm | AlphaScreen intf2 | others
O=C(NCc1ccccc1)c1ccc(N2C(=O)c3ccccc3C2=O)cc1 | 7 | 5 | 0 | 0 | . | .
Cc1cccc(CNC(=O)C2CC23CCN(C(=O)c2c(-c4ccccc4)noc2C)CC3)n1 (stereo unspecified) | 80* | 4 | 1 | 0 | -1 | -1
COCCNCCOCCOc1c(C)cc(C)cc1Cl | 53* | 6 | 0 | 0 | 4 | 12
CC(C)CC(c1nnnn1CC1CCCO1)N1CCN(c2ccc(F)cc2)CC1 (stereo unspecified) | 1 | 12 | 1 | 0 | . | .
Cc1cc(C)cc(C(=O)O/N=C(\N)c2ccc([N+](=O)[O-])cc2)c1 | -4 | -1 | -1 | 0 | . | .
Cc1ccc(S(=O)(=O)N(C)CCCC(=O)n2cnc3ccccc32)cc1 | -6 | 2 | 1 | 0 | . | .
COc1ccccc1NC(=O)Cn1cnc2sc(C(=O)N3CCN(c4ccccc4)CC3)c(C)c2c1=O | 12 | 5 | -1 | 0 | . | .
CCC1CCCCN1C(=O)Cn1nc([N+](=O)[O-])cc1C (stereo unspecified) | 91* | 6 | 0 | 2 | 2 | 1
COc1ccccc1OCCN1CCOCC1 | 54* | -4 | -1 | 0 | 6 | 9
C=C/C=C(\C(C)=C(C)C)N(C(C)=O)C1=NCCCS1 | 65* | 3 | 1 | 0 | 12 | 11
COc1ccc(CN2CCCCC2)cc1OC | 9 | 7 | 0 | 0 | . | .
COc1ccccc1OCC(=O)N/N=C/c1cc(Br)ccc1O | 7 | 13 | 1 | 0 | . | .
O=[N+]([O-])c1ccc(N2CCN(S(=O)(=O)c3ccccc3)CC2)cc1NC1CC1 | 71* | 4 | -1 | 0 | 7 | 10
COCC(=O)NCCc1ccc(OC)c(OC)c1 | 12 | -2 | 2 | 0 | . | .
CCN(CC)C(=O)/C(=C/c1ccc([N+](=O)[O-])cc1)NC(=O)c1cccc(Br)c1 | 3 | 4 | -1 | 0 | . | .
c1cnc2c(c1)ccc1cccnc12 | 111* | 35* | -2 | 0 | 115* | 101*
CC[C@H](C)[C@@H]1NC(=O)[C@@H]2C[C@H](NCc3ccc(C(C)(C)C)cc3)CN2C1=O | 14 | 16 | 1 | 0 | . | .
CCOC(=O)c1ccc(-n2c(C)cn3c4c(=O)n(C)c(=O)n(C)c4nc23)cc1 | -6 | -1 | 1 | 0 | . | .
CNC(=O)c1ccc(-c2ccc3[nH]ccc3c2)nc1N(C)C | 14 | -23 | 0 | 0 | . | .
O=C1c2ccccc2C(=O)N1c1ncc(Cc2ccc(Cl)cc2)s1 | 59* | 14 | -1 | 0 | 12 | 18
O=C(O)CC1S/C(=N/N=C2\CSC(=O)N2)NC1=O (stereo unspecified) | 92* | 9 | 0 | 0 | 84* | 100*
Cn1nc(C(=O)Nc2ccccc2F)c2c1-c1ccccc1OC2 | 3 | -7 | -2 | 0 | . | .
CN=c1scc(C)n1/N=C/c1ccc2c(c1)OCO2 | 14 | 15 | -7 | 0 | . | .
CCN1CCN(CCOc2ccc(OCc3ccccc3)cc2)CC1 | 69* | -32 | 1 | 0 | 9 | 14
Oc1ccc(CNc2ccccc2Cl)c2cccnc12 | 68* | 16 | 0 | -2 | 51* | 92*
SMILES | MITF primary | TEAD-YAP inh | GPR151 ag | FBW7 activator | MITF confirm | AlphaScreen intf2 | others
COc1cc(C(=S)N2CCCCC2)ccc1OCc1ccccc1 | -1 | -25 | 0 | -1 | . | .
Cc1ccc(C(C)(C)C)c(OCCN2CCOCC2)c1 | 65* | 1 | -1 | 0 | 7 | 5
O=C(O)c1cccc(N2C(=O)CC(Nc3ccc(N4CCOCC4)cc3)C2=O)c1 (stereo unspecified) | 70* | -5 | -2 | 0 | 69* | 4 | AlphaScreen DR=>6.6
CCCCCCN(CCCCCC)CC(=O)Nc1c(C)c(CC)nc2ccccc12 | 69* | 9 | 1 | 0 | 7 | 6
Cn1c(=O)c2c(SCC#N)nc(C3CCCC3)nc2n(C)c1=O | 3 | 1 | 0 | 0 | . | .
FC(F)(F)c1ccc(Cn2cnc3c(NCc4ccccc4)nc(-c4ccc(N5CCOCC5)nc4)nc32)cc1 | 7 | 11 | 1 | 0 | . | .
